Here are results for twelve molecules from PMC12529666, “Dysregulation of AGO2-miRNA dynamics underlies the AGO2-associated Lessel–Kreienkamp syndrome”.

Common to all, as to assay: RNA Bind-n-Seq (nitrocellulose filter binding and sequencing); miR-122 guide loaded in AGO2; 60 min incubation; 30 mM Tris pH 8.0, 100 mM potassium acetate, 2 mM magnesium acetate, 0.5 mM TCEP, 0.005% NP-40, 0.01 mg/ml yeast tRNA; 3 nM AGO2-miR-122, 100 nM RNA library; 60; high values mean tight binding
Common to all, as to conditions: protein: recombinant; tags: His6 (N-terminal, pFastBac HTA)

The target of test [1] is AGO2 L192P (Homo sapiens, UniProt Q9UKV8 1-859, L192P;S387D;S824A;S828D;S831D;S834A). An outline of the steps:
(§1)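 His-tagged AGO2 was expressed in Sf9 insect cells by baculovirus, loaded with a synthetic guide RNA, and purified by Ni-NTA and a biotinylated capture oligo. Bound RNA was extracted, reverse-transcribed, barcode-amplified and Illumina-sequenced. Fold enrichment is each sequence's read fraction divided by its input-library read fraction.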

The target in test [2] is AGO2 A367P (Homo sapiens, UniProt Q9UKV8 1-859, A367P;S387D;S824A;S828D;S831D;S834A). The procedure, abridged: as §1
Chain of AGO2 A367P (Q9UKV8 whole entry A367P/S387D/S824A/S828D/S831D/S834A): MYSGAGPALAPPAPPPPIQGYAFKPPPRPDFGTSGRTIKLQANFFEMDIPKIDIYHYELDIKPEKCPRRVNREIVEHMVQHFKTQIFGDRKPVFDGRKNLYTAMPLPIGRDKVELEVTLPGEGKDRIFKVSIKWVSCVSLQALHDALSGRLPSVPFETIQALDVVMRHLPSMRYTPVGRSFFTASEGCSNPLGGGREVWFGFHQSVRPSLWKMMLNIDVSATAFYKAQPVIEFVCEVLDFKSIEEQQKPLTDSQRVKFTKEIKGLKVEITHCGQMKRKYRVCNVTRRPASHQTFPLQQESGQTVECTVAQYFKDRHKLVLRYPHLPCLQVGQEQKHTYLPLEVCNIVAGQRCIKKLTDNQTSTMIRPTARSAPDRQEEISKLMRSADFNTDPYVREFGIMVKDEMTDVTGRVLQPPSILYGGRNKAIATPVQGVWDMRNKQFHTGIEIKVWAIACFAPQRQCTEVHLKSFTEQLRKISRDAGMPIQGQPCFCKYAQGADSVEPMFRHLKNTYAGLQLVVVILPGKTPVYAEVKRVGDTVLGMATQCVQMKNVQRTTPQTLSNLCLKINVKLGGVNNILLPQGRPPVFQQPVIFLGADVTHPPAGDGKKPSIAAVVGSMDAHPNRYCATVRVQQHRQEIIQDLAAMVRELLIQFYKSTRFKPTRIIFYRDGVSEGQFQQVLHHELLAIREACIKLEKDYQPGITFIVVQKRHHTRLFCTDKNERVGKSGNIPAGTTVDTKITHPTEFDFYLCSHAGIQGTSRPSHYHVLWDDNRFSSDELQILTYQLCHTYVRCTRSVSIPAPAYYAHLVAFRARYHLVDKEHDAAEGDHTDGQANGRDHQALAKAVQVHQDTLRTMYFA
Test [3] addresses AGO2 T357M (Homo sapiens, UniProt Q9UKV8 1-859, T357M;S387D;S824A;S828D;S831D;S834A). The procedure, abridged: as §1

Chain of AGO2 T357M (Q9UKV8 whole entry T357M/S387D/S824A/S828D/S831D/S834A): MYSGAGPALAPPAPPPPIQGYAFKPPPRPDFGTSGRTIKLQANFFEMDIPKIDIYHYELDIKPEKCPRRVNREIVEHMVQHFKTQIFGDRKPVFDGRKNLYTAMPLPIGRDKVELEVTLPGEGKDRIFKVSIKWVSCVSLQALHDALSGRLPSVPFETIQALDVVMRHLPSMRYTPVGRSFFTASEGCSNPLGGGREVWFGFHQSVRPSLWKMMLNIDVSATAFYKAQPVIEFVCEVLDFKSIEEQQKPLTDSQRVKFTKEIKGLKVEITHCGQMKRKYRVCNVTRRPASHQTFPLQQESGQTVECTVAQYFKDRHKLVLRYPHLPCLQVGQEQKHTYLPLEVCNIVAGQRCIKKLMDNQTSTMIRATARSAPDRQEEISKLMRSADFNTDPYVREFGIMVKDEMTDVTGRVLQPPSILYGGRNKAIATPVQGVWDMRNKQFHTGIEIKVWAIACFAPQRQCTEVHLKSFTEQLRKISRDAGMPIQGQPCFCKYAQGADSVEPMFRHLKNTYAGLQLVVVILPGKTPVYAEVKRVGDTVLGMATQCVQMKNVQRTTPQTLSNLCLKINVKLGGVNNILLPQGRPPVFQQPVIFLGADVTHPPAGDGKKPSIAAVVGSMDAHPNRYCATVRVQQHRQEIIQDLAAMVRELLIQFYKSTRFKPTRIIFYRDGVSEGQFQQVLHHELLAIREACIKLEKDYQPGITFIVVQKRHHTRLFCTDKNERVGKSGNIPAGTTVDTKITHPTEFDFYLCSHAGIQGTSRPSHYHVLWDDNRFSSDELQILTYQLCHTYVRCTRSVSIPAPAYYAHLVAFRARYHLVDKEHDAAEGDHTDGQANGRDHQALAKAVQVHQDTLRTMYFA
Chain of AGO2 L192P (Q9UKV8 whole entry L192P/S387D/S824A/S828D/S831D/S834A): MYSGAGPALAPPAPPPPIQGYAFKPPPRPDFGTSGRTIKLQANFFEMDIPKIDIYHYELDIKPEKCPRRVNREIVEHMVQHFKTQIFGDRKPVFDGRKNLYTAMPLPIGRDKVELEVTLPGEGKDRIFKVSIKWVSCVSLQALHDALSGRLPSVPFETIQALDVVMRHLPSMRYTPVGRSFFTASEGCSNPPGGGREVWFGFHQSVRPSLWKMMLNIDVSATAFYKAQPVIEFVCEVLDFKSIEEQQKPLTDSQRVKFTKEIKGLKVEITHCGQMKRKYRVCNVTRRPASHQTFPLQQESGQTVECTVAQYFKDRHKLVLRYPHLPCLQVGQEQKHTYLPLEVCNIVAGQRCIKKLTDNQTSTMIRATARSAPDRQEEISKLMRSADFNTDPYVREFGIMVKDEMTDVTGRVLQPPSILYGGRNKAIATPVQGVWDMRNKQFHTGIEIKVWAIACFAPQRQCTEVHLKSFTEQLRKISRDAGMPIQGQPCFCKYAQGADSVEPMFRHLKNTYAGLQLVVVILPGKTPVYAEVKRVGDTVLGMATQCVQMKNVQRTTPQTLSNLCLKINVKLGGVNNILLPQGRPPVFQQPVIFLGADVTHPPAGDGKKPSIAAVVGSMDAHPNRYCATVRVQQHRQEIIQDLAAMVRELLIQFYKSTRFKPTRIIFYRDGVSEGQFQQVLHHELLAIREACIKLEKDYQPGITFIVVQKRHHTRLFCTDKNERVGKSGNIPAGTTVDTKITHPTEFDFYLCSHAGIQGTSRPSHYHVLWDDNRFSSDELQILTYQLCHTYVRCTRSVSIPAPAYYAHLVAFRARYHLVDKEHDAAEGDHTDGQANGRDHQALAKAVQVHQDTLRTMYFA

B1: GTATCCTG (ssRNA)
RNA 1: GAGUUCUACAGUCCGACGAUCCCAACGUAUCCUGCACCUGGAAUUCUCGGGUGCCAA
RNA 2: UGGAGUGUGACAAUGGUGUUUG
DNA 1: GATCGTCGGACTGTAGAACTC
DNA 2: TTGGCACCCGAGAATTCCA
modifications: constant regions annealed to DNA blockers; guide miR-122 5' phosphate
With B1, the binding signal is 0.337 fold enrichment over input in test [1], 0.123 fold enrichment over input in test [2] and 0.449 fold enrichment over input in test [3].

B2: ATACCTTG (ssRNA)
RNA 1: GAGUUCUACAGUCCGACGAUCCCAACAUACCUUGCACCUGGAAUUCUCGGGUGCCAA
RNA 2: UGGAGUGUGACAAUGGUGUUUG
DNA 1: GATCGTCGGACTGTAGAACTC
DNA 2: TTGGCACCCGAGAATTCCA
modifications: constant regions annealed to DNA blockers; guide miR-122 5' phosphate
Consider B2, for which the binding signal in test [1] is 0.418 fold enrichment over input; in test [2], 0.125 fold enrichment over input; in test [3] it was 0.573 fold enrichment over input.

B3: ATACCTTA (ssRNA)
RNA 1: GAGUUCUACAGUCCGACGAUCCCAACAUACCUUACACCUGGAAUUCUCGGGUGCCAA
RNA 2: UGGAGUGUGACAAUGGUGUUUG
DNA 1: GATCGTCGGACTGTAGAACTC
DNA 2: TTGGCACCCGAGAATTCCA
modifications: constant regions annealed to DNA blockers; guide miR-122 5' phosphate
With B3, the binding signal in test [1] was 0.475 fold enrichment over input; in test [2], 0.166 fold enrichment over input; in test [3] it was 0.561 fold enrichment over input.

B4: ATGTCTTG (ssRNA)
RNA 1: GAGUUCUACAGUCCGACGAUCCCAACAUGUCUUGCACCUGGAAUUCUCGGGUGCCAA
RNA 2: UGGAGUGUGACAAUGGUGUUUG
DNA 1: GATCGTCGGACTGTAGAACTC
DNA 2: TTGGCACCCGAGAATTCCA
modifications: constant regions annealed to DNA blockers; guide miR-122 5' phosphate
For the molecule B4, the binding signal was 0.357 fold enrichment over input in test [1], 0.128 fold enrichment over input in test [2] and 0.449 fold enrichment over input in test [3].

B5: GCGTTCTG (ssRNA)
RNA 1: GAGUUCUACAGUCCGACGAUCCCAACGCGUUCUGCACCUGGAAUUCUCGGGUGCCAA
RNA 2: UGGAGUGUGACAAUGGUGUUUG
DNA 1: GATCGTCGGACTGTAGAACTC
DNA 2: TTGGCACCCGAGAATTCCA
modifications: constant regions annealed to DNA blockers; guide miR-122 5' phosphate
On to B5, for which the binding signal in test [1] is 0.348 fold enrichment over input; in test [2], 0.135 fold enrichment over input; in test [3], 0.496 fold enrichment over input.

B6: ATATTTTG (ssRNA)
RNA 1: GAGUUCUACAGUCCGACGAUCCCAACAUAUUUUGCACCUGGAAUUCUCGGGUGCCAA
RNA 2: UGGAGUGUGACAAUGGUGUUUG
DNA 1: GATCGTCGGACTGTAGAACTC
DNA 2: TTGGCACCCGAGAATTCCA
modifications: constant regions annealed to DNA blockers; guide miR-122 5' phosphate
With B6, the figures for the binding signal in test [1], in test [2] and in test [3] were 0.369 fold enrichment over input, 0.149 fold enrichment over input and 0.584 fold enrichment over input, respectively.

B7: ATACCCCG (ssRNA)
RNA 1: GAGUUCUACAGUCCGACGAUCCCAACAUACCCCGCACCUGGAAUUCUCGGGUGCCAA
RNA 2: UGGAGUGUGACAAUGGUGUUUG
DNA 1: GATCGTCGGACTGTAGAACTC
DNA 2: TTGGCACCCGAGAATTCCA
modifications: constant regions annealed to DNA blockers; guide miR-122 5' phosphate
On to B7, for which the binding signal in test [1] is 0.382 fold enrichment over input; in test [2] it was 0.14 fold enrichment over input; in test [3], 0.471 fold enrichment over input.

B8: ATATCCTG (ssRNA)
RNA 1: GAGUUCUACAGUCCGACGAUCCCAACAUAUCCUGCACCUGGAAUUCUCGGGUGCCAA
RNA 2: UGGAGUGUGACAAUGGUGUUUG
DNA 1: GATCGTCGGACTGTAGAACTC
DNA 2: TTGGCACCCGAGAATTCCA
modifications: constant regions annealed to DNA blockers; guide miR-122 5' phosphate
Regarding B8, the binding signal in test [1] was 0.349 fold enrichment over input; in test [3] it was 0.475 fold enrichment over input.

B9: GTGTTCTG (ssRNA)
RNA 1: GAGUUCUACAGUCCGACGAUCCCAACGUGUUCUGCACCUGGAAUUCUCGGGUGCCAA
RNA 2: UGGAGUGUGACAAUGGUGUUUG
DNA 1: GATCGTCGGACTGTAGAACTC
DNA 2: TTGGCACCCGAGAATTCCA
modifications: constant regions annealed to DNA blockers; guide miR-122 5' phosphate
With B9, the binding signal was 0.352 fold enrichment over input in test [1], 0.132 fold enrichment over input in test [2] and 0.47 fold enrichment over input in test [3].

B10: ATGCCTCG (ssRNA)
RNA 1: GAGUUCUACAGUCCGACGAUCCCAACAUGCCUCGCACCUGGAAUUCUCGGGUGCCAA
RNA 2: UGGAGUGUGACAAUGGUGUUUG
DNA 1: GATCGTCGGACTGTAGAACTC
DNA 2: TTGGCACCCGAGAATTCCA
modifications: constant regions annealed to DNA blockers; guide miR-122 5' phosphate
With B10, the values for the binding signal in test [1], in test [2] and in test [3] were 0.34 fold enrichment over input, 0.134 fold enrichment over input and 0.474 fold enrichment over input, respectively.

B11: GTGTCCTG (ssRNA)
RNA 1: GAGUUCUACAGUCCGACGAUCCCAACGUGUCCUGCACCUGGAAUUCUCGGGUGCCAA
RNA 2: UGGAGUGUGACAAUGGUGUUUG
DNA 1: GATCGTCGGACTGTAGAACTC
DNA 2: TTGGCACCCGAGAATTCCA
modifications: constant regions annealed to DNA blockers; guide miR-122 5' phosphate
Take B11: the binding signal in test [1] is 0.335 fold enrichment over input; in test [2], 0.124 fold enrichment over input; in test [3], 0.452 fold enrichment over input.

B12: ATGTTCTG (ssRNA)
RNA 1: GAGUUCUACAGUCCGACGAUCCCAACAUGUUCUGCACCUGGAAUUCUCGGGUGCCAA
RNA 2: UGGAGUGUGACAAUGGUGUUUG
DNA 1: GATCGTCGGACTGTAGAACTC
DNA 2: TTGGCACCCGAGAATTCCA
modifications: constant regions annealed to DNA blockers; guide miR-122 5' phosphate
Regarding B12, the binding signal in test [1] is 0.362 fold enrichment over input; in test [2] it was 0.132 fold enrichment over input; in test [3] it was 0.487 fold enrichment over input.
